Experimental data: PubChem BioAssay (NCI)
About 83,000 compounds went through this panel and 20% of them were active in at least one assay; those are over-represented in the sample as a whole.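 Assay: single dose, 48 h. Readout: percent growth (0 = no net growth; negative = cell death). Active: <10.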 Active and inactive are the calls of the source.

What follows are molecules tested on NCI/ADR-RES ovarian (assay: NCI-60 one-dose screen, 48 h (100 = growth as untreated, 0 = no growth, -100 = all killed)). Settings: 10 µM unless noted.

Structure (SMILES) | growth
O=c1[nH]c2ccc(Cl)cc2cc1CSc1ccccc1Nc1nccc(-c2ccc(Cl)cc2)n1 | 117% (inactive)
CC(C)(C)OC(=O)N1C(=O)c2c(c3c4ccccc4[nH]c3c3ccc4ccccc4c23)C1=O | 75.5% (inactive)
CNC(=O)c1cc(-c2ccc(NC(=O)Nc3ccc(N4CCN(C)CC4)c(C(F)(F)F)c3)cc2)nc2cccnc12 | -21.6% (active)
C/C(=N/NC(N)=S)c1ccc(Nc2nc(SCC(C)C)nc(-c3ccc(F)cc3)c2C#N)cc1 | -14.6% (active)
CCCCN1C(=O)/C(=c2\sc3n(c2=O)C2C(NN=3)N(CC)C(=O)N2CC)c2cc(Cl)ccc21 (stereo not drawn) | 79.4% (inactive)
COc1cc(-c2nc3ccc(-c4nnc(SCC(=O)Nc5ccc(C(C)=O)cc5)o4)cc3[nH]2)cc(OC)c1OC | 107% (inactive)
N#Cc1c(-c2ccc(Cl)cc2)nc(SCc2ccc(F)cc2)nc1N1CCNCC1 | 51.2% (inactive)
Cn1cc(-c2cc(N)n3nc(-c4cn(C)c5ccc(Br)cc45)cc3n2)c2cc(Br)ccc21 | 86.5% (inactive)
NS(=O)(=O)c1ccc(Nc2nc(SCC(=O)c3ccc(Cl)cc3)nc3ccccc23)cc1 | 105% (inactive)
CC(C)(C)Nc1nc2c(OCCc3ccccc3)cccn2c1-c1ccc(O)cc1 | 50.4% (inactive)
N#Cc1c(-c2ccc(Cl)cc2)nc(SCc2ccc([N+](=O)[O-])cc2)nc1N1CCNCC1 | 8.72% (active)
Cc1cccc(/C=C/c2nn3c(-c4ccco4)nnc3s2)c1 | 91.6% (inactive)
Cc1sc2c(c1C)c(=O)nc1c(-c3nc(-c4ccc(F)cc4)no3)n[nH]n12 | 109% (inactive)
